Source: PubChem BioAssay (NCI)
About 83,000 compounds went through this panel and 20% of them were active in at least one assay; those are over-represented in the sample as a whole.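 96-well plates, one dose, 48 hours. Percent growth reported; active if below 10.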 Activity calls are given as the source filed them.

Test system: HS 578T breast
Assay: NCI-60 one-dose screen, 48 h (100 = growth as untreated, 0 = no growth, -100 = all killed)
Details: 10 µM unless noted

| SMILES | growth |
| --- | --- |
| O=c1c2cc(Br)cc(Br)c2nc(-c2ccc(Cl)cc2)n1/N=C\c1ccccc1F | 60.8% (inactive) |
| O=C(O)CSc1ccc(NCc2oc(CO)cc(=O)c2O)cc1 | 90.9% (inactive) |
| O=C(c1ccccc1)C1OC1C(=O)c1ccccc1 (stereo unspecified) | 54.2% (inactive) |
| CS(=O)(=O)c1ccc(C(=O)Nc2ccc(Cl)c(-c3ccccn3)c2)c(Cl)c1 | 51.1% (inactive) |
| COc1ccccc1/C=N\Nc1ccc([N+](=O)[O-])cn1 | 124% (inactive) |
| CCN1C(=O)N(CC)C2C1N=C(SC)N2/N=C/C=C/c1ccccc1OC (stereo unspecified) | 59.2% (inactive) |
| O=C(c1ccccc1)C(CCc1ccccn1)CCc1ccccn1 | 121% (inactive) |
| C=C[C@H]1CCC/C=C/[C@@H]2C[C@H](O)C[C@H]2[C@H](O)/C=C/C(=O)O1 | 18.8% (inactive) |
| CCN1C(=O)N(CC)C2C1NC(=O)N2/N=C/C=C/c1ccccc1 (stereo unspecified) | 34.8% (inactive) |
| O=[N+]([O-])c1ccc(N/N=C/c2ccccc2O)nc1 | 79.7% (inactive) |
| C#CCNc1nc(NCCNC(=O)CCl)nc(N(C)CCCCc2ccccc2)n1 | 94.2% (inactive) |
| O=S1(=O)NCCCN1CCNc1nccc(-c2c(-c3cccc(O)c3)nc3sccn23)n1 | 70.4% (inactive) |
| OC(CCCCCCCCC(O)CN1CCc2ccccc2C1)CN1CCc2ccccc2C1 (stereo unspecified) | 108% (inactive) |
| CCCCCCCCCCCCNC(=O)N[C@H](C(=O)N[C@H]1/C=C/CCNC(=O)/C=C/[C@H](C)NC1=O)C(C)C | 49.5% (inactive) |
| COc1ccccc1-[n+]1cc(-c2ccc(-c3ccccc3)cc2)n2c1CCCCC2 | 22.1% (inactive) |
| O=C(CCl)N1c2ccccc2Oc2ccc3ccccc3c21 | -12.6% (active) |
| C=C(c1ccc(C(=O)NCCCn2ccnc2)cc1)c1cc2c(cc1C)C(C)(C)CCC2(C)C | 59.7% (inactive) |
| COc1cc(CN2CCC(N3CCCC3=O)c3ccccc32)cc(OC)c1OC (stereo unspecified) | 88.3% (inactive) |
| CC(=O)Nc1ccc(/C=N/N2CCCCCC2)cc1 | 96.3% (inactive) |

| SMILES | growth |
| --- | --- |
| CCCCc1nc(Cl)c(C2CC(c3ccc(S(N)(=O)=O)cc3)=NN2c2cc(Cl)cc(Cl)c2)[nH]1 (stereo unspecified) | 36.9% (inactive) |
| O=C1NN(C(=O)c2ccccc2)C(c2ccc(Cl)c(Cl)c2)=C/C1=C\c1ccccc1[N+](=O)[O-] | 30.8% [6.75 µM] (inactive) |
| O=C(NNC(=O)c1cccc(Cl)c1)c1ccccc1 | 105% (inactive) |
| Cc1c(C(N)=O)sc2ncn(CC(=O)NN=C3CCCCC3)c(=O)c12 | 108% (inactive) |
| Clc1cc(Cl)cc(-c2cnc3nonc3n2)c1 | 102% (inactive) |
| CCOC(=O)Cn1c(-c2nonc2NC(=O)c2ccccc2F)nc2ccccc21 | 73.1% (inactive) |
| COc1ccc(C(=O)O)cc1.[Ag] | 96.1% (inactive) |
| COc1cccc(C2C(C#N)=C(N)Oc3cc4c(cc32)OCO4)c1 (stereo unspecified) | 27.8% (inactive) |
| C=CCOC(=O)C1=C(C)NC2=C(C(=O)CCC2)C1c1ccc(F)cc1 (stereo unspecified) | 88.4% (inactive) |
| COc1cc(CN(c2ccc(C)cc2)C2OC(=O)c3ccccc32)cc(OC)c1OC (stereo unspecified) | 59.5% (inactive) |
| CN1C(=O)C(C(=O)/C=C/c2ccccc2C(=O)O)C(=O)N(C)C1=O | 98.5% (inactive) |
| CC1(C)OC2OC3C(CN)OC(c4ccccc4)OC3C2O1 (stereo unspecified) | 118% (inactive) |
| O=S(=O)(Cc1ccc(Cl)cc1Cl)c1ccc(Cl)cc1 | 63.3% (inactive) |
| COC(=O)OC1C(O[C@H]2C[C@H]3[C@@H]4CC=C5C[C@@H](O)CC[C@]5(C)[C@H]4CC[C@]3(C)[C@H]2[C@H](C)C(=O)CCC(C)C)OCC(O)C1OC1OCC(O)C(O)C1OC(=O)c1ccc(OC)cc1 (stereo partly specified) | -16.5% (active) |
| CC(=O)C1CCC2C3CC(C)=C4CC(O)CCC4(C)C3CCC12C (stereo unspecified) | 103% (inactive) |
| CC(CN1CCN(CC(C)Nc2ccnc3cc(Cl)ccc23)CC1)Nc1ccnc2cc(Cl)ccc12 (stereo unspecified) | 9.67% (active) |
| C=CCOC(=O)C1=C(C)NC2=C(C(=O)CC(C)(C)C2)C1c1ccc(OC)cc1 (stereo unspecified) | 90.6% (inactive) |
| CCCCCCCC/C=C/CCCCCCCC1=NC(C)(C)CN1c1ccccc1 | 89.5% (inactive) |
| COc1ccc2c(c1)N(Cc1ccc(Cl)cc1)CCC2N1CCCC1=O (stereo unspecified) | 10.7% (inactive) |

Test system: NCI/ADR-RES ovarian
Assay: as above
Details: 10 µM unless noted

| SMILES | growth |
| --- | --- |
| O=c1c2cc(Br)cc(Br)c2nc(-c2ccc(Cl)cc2)n1/N=C\c1ccccc1F | 53.7% (inactive) |
| O=C(O)CSc1ccc(NCc2oc(CO)cc(=O)c2O)cc1 | 94.3% (inactive) |
| O=C(c1ccccc1)C1OC1C(=O)c1ccccc1 (stereo unspecified) | -18.5% (active) |
| CS(=O)(=O)c1ccc(C(=O)Nc2ccc(Cl)c(-c3ccccn3)c2)c(Cl)c1 | 11.1% (inactive) |
| COc1ccccc1/C=N\Nc1ccc([N+](=O)[O-])cn1 | 107% (inactive) |
| CCN1C(=O)N(CC)C2C1N=C(SC)N2/N=C/C=C/c1ccccc1OC (stereo unspecified) | -0.869% (active) |
| O=C(c1ccccc1)C(CCc1ccccn1)CCc1ccccn1 | 105% (inactive) |
| C=C[C@H]1CCC/C=C/[C@@H]2C[C@H](O)C[C@H]2[C@H](O)/C=C/C(=O)O1 | 5.21% (active) |
| CCN1C(=O)N(CC)C2C1NC(=O)N2/N=C/C=C/c1ccccc1 (stereo unspecified) | 38.7% (inactive) |
| O=[N+]([O-])c1ccc(N/N=C/c2ccccc2O)nc1 | 21.3% (inactive) |
| C#CCNc1nc(NCCNC(=O)CCl)nc(N(C)CCCCc2ccccc2)n1 | 102% (inactive) |
| O=S1(=O)NCCCN1CCNc1nccc(-c2c(-c3cccc(O)c3)nc3sccn23)n1 | 116% (inactive) |
| OC(CCCCCCCCC(O)CN1CCc2ccccc2C1)CN1CCc2ccccc2C1 (stereo unspecified) | 98.1% (inactive) |
| CCCCCCCCCCCCNC(=O)N[C@H](C(=O)N[C@H]1/C=C/CCNC(=O)/C=C/[C@H](C)NC1=O)C(C)C | 94.4% (inactive) |
| COc1ccccc1-[n+]1cc(-c2ccc(-c3ccccc3)cc2)n2c1CCCCC2 | 86.9% (inactive) |
| O=C(CCl)N1c2ccccc2Oc2ccc3ccccc3c21 | -11.9% (active) |
| C=C(c1ccc(C(=O)NCCCn2ccnc2)cc1)c1cc2c(cc1C)C(C)(C)CCC2(C)C | 5.05% (active) |
| COc1cc(CN2CCC(N3CCCC3=O)c3ccccc32)cc(OC)c1OC (stereo unspecified) | 67.3% (inactive) |
| CC(=O)Nc1ccc(/C=N/N2CCCCCC2)cc1 | 103% (inactive) |

| SMILES | growth |
| --- | --- |
| CCCCc1nc(Cl)c(C2CC(c3ccc(S(N)(=O)=O)cc3)=NN2c2cc(Cl)cc(Cl)c2)[nH]1 (stereo unspecified) | 90% (inactive) |
| O=C1NN(C(=O)c2ccccc2)C(c2ccc(Cl)c(Cl)c2)=C/C1=C\c1ccccc1[N+](=O)[O-] | 17.7% [6.75 µM] (inactive) |
| O=C(NNC(=O)c1cccc(Cl)c1)c1ccccc1 | 111% (inactive) |
| Cc1c(C(N)=O)sc2ncn(CC(=O)NN=C3CCCCC3)c(=O)c12 | 100% (inactive) |
| Clc1cc(Cl)cc(-c2cnc3nonc3n2)c1 | 98.9% (inactive) |
| CCOC(=O)Cn1c(-c2nonc2NC(=O)c2ccccc2F)nc2ccccc21 | 55.7% (inactive) |
| COc1ccc(C(=O)O)cc1.[Ag] | 99.5% (inactive) |
| COc1cccc(C2C(C#N)=C(N)Oc3cc4c(cc32)OCO4)c1 (stereo unspecified) | 5.77% (active) |
| C=CCOC(=O)C1=C(C)NC2=C(C(=O)CCC2)C1c1ccc(F)cc1 (stereo unspecified) | 101% (inactive) |
| COc1cc(CN(c2ccc(C)cc2)C2OC(=O)c3ccccc32)cc(OC)c1OC (stereo unspecified) | -16.7% (active) |
| CN1C(=O)C(C(=O)/C=C/c2ccccc2C(=O)O)C(=O)N(C)C1=O | 114% (inactive) |
| CC1(C)OC2OC3C(CN)OC(c4ccccc4)OC3C2O1 (stereo unspecified) | 100% (inactive) |
| O=S(=O)(Cc1ccc(Cl)cc1Cl)c1ccc(Cl)cc1 | -8.57% (active) |
| COC(=O)OC1C(O[C@H]2C[C@H]3[C@@H]4CC=C5C[C@@H](O)CC[C@]5(C)[C@H]4CC[C@]3(C)[C@H]2[C@H](C)C(=O)CCC(C)C)OCC(O)C1OC1OCC(O)C(O)C1OC(=O)c1ccc(OC)cc1 (stereo partly specified) | 70.5% (inactive) |
| CC(C)c1ccc2c(c1)CCC1C2CCCC1(C)NCc1ccccc1 (stereo unspecified) | 62.7% (inactive) |
| CC(=O)C1CCC2C3CC(C)=C4CC(O)CCC4(C)C3CCC12C (stereo unspecified) | 101% (inactive) |
| C=CCOC(=O)C1=C(C)NC2=C(C(=O)CC(C)(C)C2)C1c1ccc(OC)cc1 (stereo unspecified) | 103% (inactive) |
| CCCCCCCC/C=C/CCCCCCCC1=NC(C)(C)CN1c1ccccc1 | 98.1% (inactive) |
| COc1ccc2c(c1)N(Cc1ccc(Cl)cc1)CCC2N1CCCC1=O (stereo unspecified) | 53.3% (inactive) |
